High-throughput results from PubChem BioAssay.
Only some compounds are listed: those with a hit (about 2.3% of all), similar ones and a draw of the others.
CHO-K1 Ca ag: M1 agonist counterscreen hit in parental CHO-K1 cells; activation, % at 3 µM; actives 0.48% (n = 360,000); Fluo-8 calcium fluorescence; scaled to maximal ATP response, vehicle zero; in the data active = activation above about 15%;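 note: untransfected CHO-K1 host cells lacking M1 receptor as counterscreen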
CHO-K1 Ca PAM: M1 PAM counterscreen hit in parental CHO-K1 cells; actives 0.02% (n = 360,000); ATP EC20, Fluo-8 calcium fluorescence; 0% at ATP EC20, 100% at ATP max; activation, % at 3 µM;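 active = activation above the run cutoff, the mean activation of all test compounds plus 3 SD, cut at about 40% in these data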;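 note: peak over basal fluorescence ratio in a 140 s read after ATP addition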
CHO-K1 Ca antag: M1 antagonist counterscreen hit in parental CHO-K1 cells; actives 0.6% (n = 360,000); ATP-induced calcium, Fluo-8 fluorescence; AID 602250; inhibition, % at 3 µM;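 active = inhibition above a per-plate cutoff, the plate's mean sample inhibition plus 3 SD, cut at about 24% in these data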
M1 PAM: human CHRM1 positive allosteric modulation. CHO-K1 hM1, Fluo-8 calcium fluorescence, ACh EC20; 0% = ACh EC20, 100% = maximal ACh. activation, % at 3 µM. actives 0.088% (n = 360,000). AID 588819; in the data active = activation above about 19%, passing the limit was not always enough
Target sequence (P11229 whole entry, looked up): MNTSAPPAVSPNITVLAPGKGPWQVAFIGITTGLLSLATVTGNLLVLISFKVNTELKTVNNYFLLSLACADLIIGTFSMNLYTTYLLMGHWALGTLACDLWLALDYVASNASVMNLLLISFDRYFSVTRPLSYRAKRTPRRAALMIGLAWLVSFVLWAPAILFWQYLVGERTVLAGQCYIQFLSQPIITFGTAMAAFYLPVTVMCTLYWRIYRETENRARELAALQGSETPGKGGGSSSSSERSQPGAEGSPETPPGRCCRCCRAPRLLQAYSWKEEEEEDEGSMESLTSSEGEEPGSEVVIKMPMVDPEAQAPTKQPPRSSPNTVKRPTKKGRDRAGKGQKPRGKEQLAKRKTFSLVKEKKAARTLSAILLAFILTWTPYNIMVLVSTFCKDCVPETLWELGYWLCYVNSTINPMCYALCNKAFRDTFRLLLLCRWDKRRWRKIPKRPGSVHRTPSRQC
M1 ag: human M1 muscarinic receptor agonism. CHO-K1 hM1, Fluo-8 calcium fluorescence, agonist mode; 0% DMSO, 100% acetylcholine EC100. P11229. AID 588814. actives 0.33% (n = 360,000). activation, % at 3 µM;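 active = activation above the run's mean compound activation plus 3 SD, cut at about 16% in these data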;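 note: peak over basal fluorescence ratio within a 140 s kinetic read after compound addition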
CHRM1 antagonist: antagonists of human M1 muscarinic receptor. actives 1.3% (n = 360,000). P11229. CHO-K1 hM1, Fluo-8 calcium fluorescence, ACh EC80 antagonist. inhibition, % at 3 µM;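 active = percent inhibition above its own plate's cutoff, namely the mean of that plate's compound wells plus 3 SD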;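 note: peak over basal fluorescence ratio during 140 s after agonist addition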
Large screens that a line does not name were inactive.

COC(=O)c1ccc(CN2CCCCC2)cc1	M1 ag 27.4
Nc1cccc(-c2c[nH]c3ncc(-c4cccnc4)cc23)c1	none
O=C(Nc1cc(Cl)cc(Cl)c1)Nc1cnccn1	CHO-K1 Ca antag 30
NCCc1nnc(SCc2ccc(F)cc2)o1	none
CCc1ccc(N=Nc2ccc(O)c3[nH]cnc23)cc1	CHRM1 antagonist 40
CCCCn1nnnc1SCC(=O)NC1CCCCC1	none
O=C(ONc1ccc(N=NC(=O)c2ccccc2O)cc1)c1ccccc1	CHO-K1 Ca antag 28
O=C(CS(=O)CC(=O)N(CC(=O)NC1CCCC1)C1CCCC1)Nc1ccc(F)cc1 (stereo not given)	M1 PAM 28
Cc1ccc(N(CC(=O)NC(C)(C)C)C(=O)CCC(=O)Nc2nccs2)c(C)c1	none
CC(=O)Nc1ccc(S(=O)(=O)Nc2cccc3[nH]ncc23)cc1	CHO-K1 Ca antag 31
O=C(NCCN1C(=O)S/C(=C\c2ccc(Cl)c([N+](=O)[O-])c2)C1=O)C1=COCCO1	none
CC(C)(C)C(O)(CC#CCN1CCCC1)c1ccccc1 (stereo not given)	CHRM1 antagonist 98
CC1NC(=O)c2cccnc2-n2c1nc1ccccc1c2=O (stereo not given)	none
CCOc1ccc(S(=O)(=O)NCCSCc2ccco2)cc1	none
Cc1ccc2c(c1)c(C)c(C)n2CC(O)CN1CCCCC1C (stereo not given)	none
N#Cc1ccccc1CSc1nc2ccc(NC(=O)c3ccccc3C(=O)O)cc2s1	CHO-K1 Ca antag 31
Cc1cc(C(=O)N/N=C2\CC(=O)CC(C)(C)C2)c2ccccc2n1	CHO-K1 Ca antag 26
O=C(CNC(=O)c1cc(Cl)cc([N+](=O)[O-])c1)OCC(=O)N1CCCCC1	none
COc1ccc(N=Cc2sc(O)c3ccccc23)cc1	M1 ag 29.6, CHRM1 antagonist 29.6
CC(Oc1ccc(C#N)cc1)C(=O)N1CC=C(c2ccccc2)CC1 (stereo not given)	none
CCOC(=O)/C=C1\SCC(=O)N1CC(=O)NC(C)C	none
C=CCN(c1ccccc1)S(=O)(=O)c1ccc(Cl)c(C(=O)OCC(=O)c2[nH]c(C)c(C(C)=O)c2C)c1	CHO-K1 Ca antag 29, CHRM1 antagonist 31
CCOc1ccc(NC(=O)COC(=O)Cn2cnc3ccccc32)cc1	none
CC(C)(C)Sc1ccc([N+](=O)[O-])cc1C(=O)Nc1ccncc1	none
